Screening results as filed in PubChem.
Most compounds without a hit are left out; they make up all but 1% or so of the library.
SNCA expr inhib = reduces expression of the alpha-synuclein gene | 140,000 tested, 0.17% active | HEK-293 SNCA-luciferase knock-in, luminescence, 24 h | Potency, µM (top dose mostly 57.2 µM), inactives show at the highest dose activity change, negative = inhibition, usual class: inhibitors;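 further: potency means the concentration at half of the fitted maximal effect; plate controls were DMSO cells for no effect and cell-free wells for full effect; nearly all actives have a fitted effect of over 45% in size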
HEK293 viab = counter-screen for SNCA expression inhibitors: cell viability; HEK-293-SNCA-luc viability, GF-AFC fluorescence, 24 h; Potency, µM (top dose mostly 57.1 µM), inactives show top-dose activity change, negative = cytotoxicity, most hits filed as cytotoxic; 150,000 tested, 0.12% active;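 further: potency means the concentration at half of the fitted maximal effect; 0% = DMSO-treated cells and -100% = medium-only wells without cells; nearly all actives have a fitted effect of over 30% in size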
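HEK-293-SNCA-luc cells (1500/well) plated 24 h, then exposed 24 h to a dilution series; GF-AFC added 30 min at 37C, fluorescence 405/540 nm; normalised to medium-only and DMSO wells, Hill fit.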
IP6K1 inhibitor = inhibitors of human IP6K1. IP6K1 kinase, ADP-Glo luminescence, 2 h; active compounds read low. 140,000 tested, 0.81% active. Q92551. activity change, % (series mostly up to about 58 µM). AID 1645851; in the data active means activity change below about -25%
Target sequence (Q92551 whole entry, looked up): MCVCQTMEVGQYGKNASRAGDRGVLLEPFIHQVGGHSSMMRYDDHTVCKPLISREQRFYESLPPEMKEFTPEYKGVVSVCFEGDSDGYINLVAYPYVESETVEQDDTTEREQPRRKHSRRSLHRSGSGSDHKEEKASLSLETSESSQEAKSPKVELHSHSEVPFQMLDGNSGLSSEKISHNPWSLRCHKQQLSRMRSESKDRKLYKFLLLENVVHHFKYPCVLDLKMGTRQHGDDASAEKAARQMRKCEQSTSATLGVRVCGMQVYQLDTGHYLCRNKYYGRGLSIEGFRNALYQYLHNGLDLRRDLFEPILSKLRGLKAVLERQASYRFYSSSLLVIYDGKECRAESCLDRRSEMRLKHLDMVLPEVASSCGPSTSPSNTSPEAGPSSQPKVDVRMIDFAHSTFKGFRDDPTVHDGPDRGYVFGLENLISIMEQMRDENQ
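ADP-Glo luminescence measures ADP made by human IP6K1 during a 2 h RT reaction with ATP/IP6 (mix at 1.3 mM/130 uM); top library doses 57.5 and 19.1 uM final.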
GPT2 inh = GPT2 alanine aminotransferase inhibition; Q8TD30; Recombinant GPT2, coupled pyruvate oxidase/HRP Amplex Red fluorescence; Potency, µM (highest dose often 57.7 µM), inactives show at the highest dose activity change, negative = inhibition, actives largely listed as inhibitors; 100,000 tested, 0.25% active; further: potency means the concentration at half of the fitted maximal effect; nearly all actives have a fitted effect of over 60% in size
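GPT2 10ng/uL, a-KG 250uM, L-Ala 2mM, HEPES pH7.5 + 0.0001% Tween; 30 min RT. Then Amplex mix (PO/HRP/ThPP), 30 min RT dark, fluorescence. AOA 50uM used as positive control.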
Numbers without * were called inactive; i = inactive; ? = inconclusive; nt = no result given; ! = not confirmed by another sample; [ ] = dose if it differs, or a comment. Unless noted, the call rests on the fitted dose curve; in most records, active means well fitted curve in the direction sought with a large enough effect; inconclusive means small, poorly fitted or top-dose-only effect, or another doubt; inactive means no such curve, though single readings can be large; an effect the other way counts as inactive or inconclusive. Unless noted, on the % scale 0 is the no-effect control and ±100 the full control effect.

SMILES	SNCA expr inhib	HEK293 viab	IP6K1 inhibitor	GPT2 inh
CCOC(=O)NC1CCCN(Cc2cccc(-c3ccc(C)c(Cl)c3)c2)C1 (configuration not stated)	8%	7%	-5	i
CC12C(=O)OC(=O)C1(C)C1CCC2O1 (configuration not stated)	3.5µM*	?	nt	i
CC(=O)Nc1ccc(NC(=O)c2cc(=O)c3ccccc3o2)cc1	?	-7%	0	nt
COc1cc(C(=O)Nc2ccc3nn(-c4ccc(F)cc4)nc3c2)cc(OC)c1OC	-2%	3%	-6	nt
CCCCN(Cc1ccccc1)S(=O)(=O)c1cc(Br)cc2c1N(C(=O)C1CC1)CC2	-18%	3%	-8	nt
Cn1c(C(=O)Nc2ccc(N3CCOCC3)cc2)cc2c1CCN(Cc1ccccc1)C2	78%	-14%	-8	22µM*
CC(C)NC[C@H](O)c1ccc(O)c(O)c1	21%	-24%	nt	3.5µM*!
Cc1cccc(-c2cccc(CN3CCC(NC(=O)Nc4ccc(Cl)cc4)CC3)c2)c1	20µM*	?	-1	-5%
Cc1cc(NC(=O)c2cc(-c3ccc[nH]3)n[nH]2)ccc1F	69%	-1%	22	-9%
CCc1cccc(C)c1NC(=O)CN1CCN(Cc2ccccc2Cl)S1(=O)=O	-12%	-15%	25	nt
Cc1nn(-c2ccccc2)c2c1C(C(C)C)N(C1CCCN(C(=O)Nc3ccccc3)C1)C2=O (configuration not stated)	nt	nt	23	nt
O=C1Nc2ccccc2CC12CCN(Cc1ccc(Cl)cc1)CC2	19%	-15%	-3	-15%
COc1ccc(Nc2ccnc(N3CCC(NC(=O)Cc4ccc(F)cc4)CC3)n2)cc1	-15%	-17%	-5	i
Nc1ccc2nc(-c3ccc(O)cc3)sc2c1	1.3µM*	-2%	-17	nt
NC(=O)C1CCCc2c1[nH]c1ccc(Cl)cc21 (configuration not stated)	8.6µM*	?	nt	-21%
COc1ccc(-c2cccc(C(=O)N3CCN(C(=O)c4ccc(C(F)(F)F)cc4)CC3)c2)nn1	nt	nt	-5	nt
CNC(=O)c1ccc(Nc2ncc(C(F)(F)F)c(NCc3nccnc3N(C)S(C)(=O)=O)n2)cc1	21µM*	?	-4	-8%
COC(=O)[C@@H]1CCCN1c1ccc(-c2nc(-c3ccccc3F)no2)cn1	11µM*	-12%	3	-29%
O=C(O)c1cccc2c1CCN2C(=O)Nc1ccc(F)cc1	0.89µM*	9%	-19	-15%
COC(=O)c1c(SCC(=O)Nc2ccccc2C(F)(F)F)[nH]c2ccc(Cl)cc2c1=O	-4%	10%	-1	nt
Cc1ccc(-c2cccc(CN3CCCC(NC(=O)Cc4ccccn4)C3)c2)cc1Cl (configuration not stated)	?	-17%	-2	i
CCN(CC)CCCNC(=O)c1ccc2c(c1)NC(=O)C(CS(=O)(=O)Cc1ccc(F)cc1Cl)N2 (configuration not stated)	6%	7%	-10	nt
CCCCc1ccc(NC(=O)CN2C(=O)NC(c3ccc(Cl)cc3)C3=C2COC3=O)cc1 (configuration not stated)	13µM*	?	5	i
Cn1ncc2c(C(=O)NCc3cccc(Cl)c3)cc(C(C)(C)C)nc21	-32%[87.6 µM]	4%[87.6 µM]	-3	i
CCOc1ccc2oc(=O)cc(CN3CCN(c4ccccc4)CC3)c2c1	-15%	0%	-17	nt
SMILES	SNCA expr inhib	HEK293 viab	IP6K1 inhibitor	GPT2 inh
CCC(C)S(=O)(=O)c1oc(-c2ccc(F)cc2)nc1S(=O)(=O)c1ccc(F)cc1 (configuration not stated)	?	28µM*	1	nt
Cn1ncc2c(C(=O)NCCCc3ccccc3)cc(-c3cccc(C(F)(F)F)c3)nc21	nt	nt	3	nt
NC(=O)c1c(OCc2c(F)cc(Br)cc2F)nsc1NC(=O)NCCCCN1CCCC1	6.1µM*	?	15	1%
CN(C)CCCOc1nn(Cc2ccccc2)c2ccccc12	-2%[25.6 µM]	-5%	-1	1.3µM*!
CCN1CCC(N2CCC(Oc3ccccc3-c3nc(-c4ccncc4)no3)C2)CC1 (configuration not stated)	?	14µM*	-23	i
C=C1C(=O)O[C@@H]2/C=C(\C)C(=O)/C=C/[C@](C)(O)C[C@@H](OC(=O)C(C)C)[C@@H]12	nt	9.3µM*	-1	1%[27.3 µM]
